Laboratory results taken from PubChem BioAssay (NCI).
Values joined by “and” are separate entries in the source; they are usually repeats but may differ in a detail not shown here. Identical values can stand only once. About 83,000 compounds went through this panel and 20% of them were active in at least one assay; those are over-represented in the sample as a whole.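 Activity criterion: percent growth below 10, measured after cells in 96-well plates were exposed to a single compound concentration for 48 hours.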 Active and inactive are the calls of the source.

Experiments:
Experiment in all cases: NCI-60 one-dose screen, 48 h (100 = growth as untreated, 0 = no growth, -100 = all killed)
Settings in all cases: 10 µM unless noted
SK-MEL-2 melanoma = test system: SK-MEL-2 melanoma
EKVX NSCLC = test system: EKVX NSCLC
SN12C renal = test system: SN12C renal
UO-31 renal = test system: UO-31 renal
TK-10 renal = test system: TK-10 renal
ACHN renal = test system: ACHN renal
CAKI-1 renal = test system: CAKI-1 renal
A498 renal = test system: A498 renal
HL-60(TB) leukemia = test system: HL-60(TB) leukemia
MOLT-4 leukemia = test system: MOLT-4 leukemia
SR leukemia = test system: SR leukemia
RPMI-8226 leukemia = test system: RPMI-8226 leukemia
OVCAR-8 ovarian = test system: OVCAR-8 ovarian
OVCAR-5 ovarian = test system: OVCAR-5 ovarian
OVCAR-4 ovarian = test system: OVCAR-4 ovarian
SK-OV-3 ovarian = test system: SK-OV-3 ovarian
HS 578T breast = test system: HS 578T breast
IGROV1 ovarian = test system: IGROV1 ovarian
OVCAR-3 ovarian = test system: OVCAR-3 ovarian
CCRF-CEM leukemia = test system: CCRF-CEM leukemia

Measured: growth

C=CC1CN2CCC1CC2C(O)c1ccnc2ccccc12 (configuration not stated)
inactive: EKVX NSCLC 145% | SN12C renal 109% | UO-31 renal 67% | TK-10 renal 142% | ACHN renal 109% | CAKI-1 renal 144% | A498 renal 125% | HL-60(TB) leukemia 225% | MOLT-4 leukemia 258% | SR leukemia 344% | RPMI-8226 leukemia 213% | OVCAR-8 ovarian 127% | OVCAR-5 ovarian 116% | OVCAR-4 ovarian 129% | SK-OV-3 ovarian 133% | HS 578T breast 117%
active: SK-MEL-2 melanoma -4.22%

S=P(SP(=S)(c1ccccc1)c1ccccc1)(c1ccccc1)c1ccccc1
inactive: SK-MEL-2 melanoma 96.6% | EKVX NSCLC 97.6% | SN12C renal 97.5% | UO-31 renal 95.2% | TK-10 renal 96.8% | ACHN renal 99.4% | CAKI-1 renal 97.9% | A498 renal 98.3% | HL-60(TB) leukemia 48.5% | MOLT-4 leukemia 98.3% | SR leukemia 93.7% | RPMI-8226 leukemia 87.7% | OVCAR-5 ovarian 95.2% | OVCAR-4 ovarian 111% | SK-OV-3 ovarian 106% | IGROV1 ovarian 119% | OVCAR-3 ovarian 104%

O=C(CCCN1CCC2(CC1)C(=O)NCN2c1ccccc1)c1ccc(F)cc1
active: OVCAR-5 ovarian -54.6%
inactive: SK-MEL-2 melanoma 106% and 78.5% | EKVX NSCLC 57.6% and 80.6% | SN12C renal 99.6% and 84.2% | UO-31 renal 77.1% and 66% | TK-10 renal 115% and 99.1% | ACHN renal 20.3% | CAKI-1 renal 91.6% and 15.5% | A498 renal 50.3% and 30.6% | HL-60(TB) leukemia 100% and 114% | MOLT-4 leukemia 58.5% and 33% | SR leukemia 99.2% | RPMI-8226 leukemia 103% and 74.8% | OVCAR-8 ovarian 91.8% and 76.1% | OVCAR-4 ovarian 103% and 62.4% | SK-OV-3 ovarian 102% and 111% | OVCAR-3 ovarian 105% and 107% | HS 578T breast 97.1% and 79.2%

COC(=O)CCP(CCC(=O)OC)c1ccccc1
inactive: SK-MEL-2 melanoma 110% | EKVX NSCLC 93.9% | SN12C renal 99.5% | UO-31 renal 91.4% | TK-10 renal 109% | ACHN renal 108% | CAKI-1 renal 94.6% | A498 renal 123% | HL-60(TB) leukemia 98.5% | CCRF-CEM leukemia 109% | MOLT-4 leukemia 113% | SR leukemia 106% | OVCAR-8 ovarian 105% | OVCAR-4 ovarian 103% | SK-OV-3 ovarian 101% | IGROV1 ovarian 110% | OVCAR-3 ovarian 107% | HS 578T breast 114%

C[C@]12CC[C@@H](OC(=O)N(CCCl)N=O)C[C@@H]1CC[C@@H]1[C@@H]2CC[C@]2(C)C(=O)CC[C@@H]12
active: A498 renal -10.1% | HL-60(TB) leukemia -21.8% | IGROV1 ovarian -13.9%
inactive: SK-MEL-2 melanoma 37.8% | EKVX NSCLC 59.8% | SN12C renal 43% | UO-31 renal 49.9% | TK-10 renal 81.8% | ACHN renal 21.7% | CAKI-1 renal 20.7% | CCRF-CEM leukemia 26.6% | MOLT-4 leukemia 29.1% | RPMI-8226 leukemia 21.7% | OVCAR-8 ovarian 58.1% | OVCAR-5 ovarian 114% | OVCAR-4 ovarian 73% | SK-OV-3 ovarian 21.2% | OVCAR-3 ovarian 64.1%

O=[P+](O)c1cccnc1
inactive: SK-MEL-2 melanoma 106% | EKVX NSCLC 101% | SN12C renal 102% | UO-31 renal 91.5% | TK-10 renal 103% | ACHN renal 110% | CAKI-1 renal 102% | A498 renal 111% | HL-60(TB) leukemia 107% | MOLT-4 leukemia 109% | SR leukemia 96.4% | RPMI-8226 leukemia 100% | OVCAR-8 ovarian 107% | OVCAR-5 ovarian 107% | OVCAR-4 ovarian 107% | SK-OV-3 ovarian 103% | IGROV1 ovarian 111% | OVCAR-3 ovarian 108%

O=c1[nH]c(=O)[nH]c(=O)[nH]1
inactive: SK-MEL-2 melanoma 66.7% | EKVX NSCLC 110% | SN12C renal 120% | UO-31 renal 95.3% | TK-10 renal 140% | ACHN renal 161% | CAKI-1 renal 92.7% | A498 renal 129% | HL-60(TB) leukemia 88.8% | MOLT-4 leukemia 80.8% | SR leukemia 104% | RPMI-8226 leukemia 60.1% | OVCAR-8 ovarian 106% | OVCAR-5 ovarian 103% | OVCAR-4 ovarian 119% | SK-OV-3 ovarian 110% | IGROV1 ovarian 68.2% | OVCAR-3 ovarian 119% | HS 578T breast 95.7%

CC1=C2[C@H]3OC(=O)[C@@H](C)[C@@H]3CC[C@@]2(C)C=CC1=O
inactive: EKVX NSCLC 121% | SN12C renal 100% | UO-31 renal 99.2% | TK-10 renal 107% | ACHN renal 95.7% | CAKI-1 renal 112% | A498 renal 125% | HL-60(TB) leukemia 87.3% | MOLT-4 leukemia 104% | SR leukemia 114% | RPMI-8226 leukemia 91% | OVCAR-8 ovarian 116% | OVCAR-4 ovarian 110% | SK-OV-3 ovarian 122% | OVCAR-3 ovarian 129% | HS 578T breast 108%
active: SK-MEL-2 melanoma -0.59%
